# Measurements reported in PubChem BioAssay (Tox21).
# Inconclusive results are not listed. The source made the active and inactive calls. Calls come from the whole dose curve; as a rule, active = well fitted cell-killing curve with a large enough effect in the repeat runs; inconclusive = weak or mixed curves, or effect the other way; inactive = no such curve, though single readings can be large or run the other way.
# Assay: qHTS assay for small molecule activators of the heat shock response signaling pathway - cell viability counter screen (AID 743209); note: nearly all actives have a fitted effect of over 50% in size
# Conditions: HSE-bla HeLa viability, CellTiter-Glo luminescence, 5 h; series mostly up to 62.6 µM; activity change, negative = cytotoxicity: at the top concentration
# Source text: U.S. Tox21 Program National Center for Advancing Translational Sciences [NCATS] NIH Chemical Genomics Center [NCGC] U.S. Environmental Protection Agency [EPA] National Institutes of Environmental Health Sciences [NIEHS] National Toxicology Program [NTP] U.S. Food and Drug Administration [FDA] Tox21 Assay Overview: Various chemicals, environmental and physiological stress conditions may lead to the activation of heat shock response/ unfolded protein response (HSR/UPR). There are three heat shock transcription factors (HSFs) (HSF-1, -2, and -4) mediating transcriptional regulation of the human HSR. To identify the compounds that activate HSR signaling, HSE-bla HeLa cell line (Invitrogen, Carlsbad, CA, USA) containing a beta-lactamase reporter gene under the control of the heat shock response elements was used to screen Tox21 10K compound library. The cytotoxicity of the Tox21 compound library against the HSE-bla HeLa cell line was tested in parallel by measuring the cell viability using CellTiter-Glo assay (Promega, Madison, WI) in the same wells.
# Tox21 Assay Protocol Summary: The CellSensor HSE-bla HeLa cells (Invitrogen, Carlsbad, CA, USA) were dispensed at 1500 cells/6uL/well into 1536-well black wall/clear bottom plates using a Multidrop combi (Thermo Fisher Scientific, Waltham, MA) dispenser. After the assay plates were incubated at 37 C and 5% CO2 overnight, 23 nL of compounds dissolved in DMSO, positive controls or DMSO only was transferred to the assay plate by a Pintool station (Kalypsys, San Diego, CA). The plates were incubated at 37 C for 5 h. After 1 uL of LiveBLAzerTM B/G FRET substrate was added using a Flying Reagent Dispenser (FRD, Beckman Coulter, Indianapolis, IN, USA), the plates were incubated at room temperature for 2.5 h, and fluorescence intensity was measured by an Envision plate reader (PerkinElmer, Shelton, CT). For cell viability readout that measures cytotoxicity, 3 ul/well of CellTiter-Glo reagent was added into the assay plates using a FRD. After 30 min incubation at room temperature, the luminescence intensity in the plates was measured using a ViewLux (PerkinElmer) plate reader.
# % is set by controls: 0 for no effect and ±100 for the full control effect; potency is the fitted concentration of half-maximal effect.
Structure (SMILES),"activity change, negative = cytotoxicity",Potency
CN(C)CCCN1c2ccccc2Sc2ccccc21,12.6% (inactive),
O=C(O)C1(C(=O)O)CCC1.[NH2-].[NH2-].[Pt+2],4.31% (inactive),
CC(CSC(=O)c1ccccc1)C(=O)N1C[C@@H](Sc2ccccc2)C[C@H]1C(=O)O (stereo not given in full),5.36% [at 29.1 µM] (inactive),
CC(C)O.CC(C)O.CCOC(=O)/C=C(\C)O.CCOC(=O)/C=C(\C)O.[Ti],-4.48% (inactive),
C=C(C)C(=O)OCC,-0.939% [at 81.1 µM] (inactive),
COc1cccc(N(C)C(=S)Oc2ccc3c(c2)CCCC3)n1,-2.36% (inactive),
CN1CCN(C(c2ccccc2)c2ccccc2)CC1,3.89% (inactive),
C=C1[C@H]2CC[C@@H]3[C@H]2C(C)(C)CCC[C@]13C,11.9% (inactive),
NC(=O)C(c1ccccc1)(c1ccccc1)[C@@H]1CCN(CCc2ccc3c(c2)CCO3)C1,6.92% (inactive),
CCNc1cc(O)ccc1C,-4.87% (inactive),
Cc1ncc(CO)c(C=O)c1O,-29.4% (inactive),
CCCCc1ncc(/C=C(\Cc2cccs2)C(=O)O)n1Cc1ccc(C(=O)O)cc1,0.795% (inactive),
O=C1CCC(=O)O1,12.5% [at 81.1 µM] (inactive),
c1cc(CCCc2ccncc2)ccn1,0.246% (inactive),
CCCCCCCCCCCC(=O)OC[C@@H](O)[C@H]1OC[C@H](OCCO)[C@H]1OCCO,-12.2% (inactive),
C=CC(=O)OCCOc1ccccc1,,19.5 µM (active)
C[N+](C)(C)CCOC(=O)CCC(=O)OCC[N+](C)(C)C,-1.47% (inactive),
Cc1nn(C)c(Oc2ccccc2)c1/C=N/OCc1ccc(C(=O)OC(C)(C)C)cc1,1.75% (inactive),
C[C@H]1C[C@H]2[C@@H]3CCC4=CC(=O)C=C[C@]4(C)[C@@]3(Cl)[C@@H](O)C[C@]2(C)[C@@]1(O)C(=O)CO,7.57% (inactive),
CC1=CC[C@H](C(C)C)C=C1,-1.14% (inactive),

Structure (SMILES),"activity change, negative = cytotoxicity",Potency
CCC(C)O (stereo not given),6.89% [at 81.1 µM] (inactive),
CCCCOC(=O)CCCCCCCC(=O)OCCCC,4.11% (inactive),
CCC(C)(C)CC,-17.9% [at 81.1 µM] (inactive),
CCN(CC)CCNc1ccc(CNC=O)c2sc3ccc(OC)cc3c(=O)c12,-16.2% (inactive),
CC(=O)c1cccc([N+](=O)[O-])c1,13.5% (inactive),
CCCCCCCCCc1ccc(OCCOCCO)cc1,,23 µM (active)
C/C=C/C(=O)CC,2.01% [at 13.2 µM] (inactive),
O=C1[C@H]2CCCC[C@H]2C(=O)N1CCCCN1CCN(c2nsc3ccccc23)CC1,2.06% (inactive),
CN(C)c1ccc(CCO)cc1,-0.164% (inactive),
C=CC1CC2C=CC1C2 (stereo not given),-2.96% (inactive),
CCOC(=O)C(F)(F)F,5.19% (inactive),
O[C@@H](COc1cccc2ncccc12)CN1CCN(C2c3ccccc3[C@@H]3[C@H](c4ccccc42)C3(F)F)CC1 (stereo not given in full),3.57% (inactive),
Nc1cc(C(=O)O)c(O)c(S(=O)(=O)O)c1,2.55% (inactive),
CC(=O)[O][Al][O]C(C)=O,-0.1% (inactive),
Cc1[nH]c(C)c(Cl)c(=O)c1Cl,-0.909% [at 29.1 µM] (inactive),
CC(=O)OC[C@H]1O[C@@H](n2ncc(=O)[nH]c2=O)[C@H](OC(C)=O)[C@@H]1OC(C)=O,-22.2% (inactive),
CCOC(=O)NCCOc1ccc(Oc2ccccc2)cc1,7.21% (inactive),
Cc1cc(N)c2cc(NC(=O)Nc3ccc4nc(C)cc(N)c4c3)ccc2n1,-39.3% (inactive),
CCOC(=O)C(=O)CCc1ccccc1,0.28% (inactive),
CC(=O)NO,15.8% (inactive),
